In the library only some 10% were active in any assay of this set; here they are far more common.
HP1b chromo inh: HP1-beta chromodomain-methylated histone interaction inhibition. 390,000 tested, 0.56% active. AlphaScreen HP1-beta / biotin-H3K9me3 peptide binding. P83916. Potency, µM (top dose mostly 114 µM), for the others: at the highest dose activity change, negative = inhibition, usual class: inhibitors. AID 540317; further: nearly all actives have a fitted effect of over 70% in size
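HP1-beta protein (50 nM final) preincubated 30 min at room temperature with biotinylated H3(1-18)K9me3 peptide (50 nM) in PBS pH 7.4, 0.01% Tween-20, then compound added for 30 min. AlphaScreen streptavidin donor/nickel chelate acceptor beads (10 ug/mL final), 30 min dark, luminescence read.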
JMJD2A Tudor: inhibitors of human JMJD2A Tudor domain; 390,000 tested, 4.4% active; AlphaScreen JMJD2A-Tudor / H3K4me3 peptide binding; Potency, µM (doses to about 114 µM), inactives show top-dose activity change, negative = inhibition, usual class: inhibitors; O75164; further: on the % scale 0 is the no-effect control and ±100 the full control effect; nearly all actives have a fitted effect of over 50% in size
GLS inh: inhibitors of human glutaminase (GLS); O94925; GLS enzymatic activity, qHTS titration; Potency, µM (series often up to 45.5 µM), inactives show at the top dose activity change, negative = inhibition, actives largely listed as inhibitors; 410,000 tested, 0.21% active; further: on the % scale 0 is the no-effect control and ±100 the full control effect
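Human kidney-isoform GLS in 45 mM KH2PO4 pH 8.2, 0.02% Tween-20, with compound, started with 1mM L-Glutamine (added stock). Glutamate oxidase/HRP/Amplex red coupled fluorescence read at start and after 30 min at RT.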
G9a block: blocks human histone lysine methyltransferase G9a | 350,000 tested, 8.8% active | G9a H3K9 monomethylation, AlphaScreen, 2 h | Potency, µM (series often up to 102 µM), for the others: top-dose activity, negative = inhibition, usual class: inhibitors | Q96KQ7 | AID 504332; further: on the % scale 0 is the no-effect control and ±100 the full control effect; nearly all actives have a fitted effect of over 75% in size
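G9a (20 nM) was preincubated 15 min with compound, then reacted 2 h at room temperature with 500 nM biotin-H3K9 peptide and 20 µM SAM. Monomethyl-H3K9 detected by AlphaScreen using anti-H3K9me1 antibody.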
BAZ2B block: blocks human BAZ2B; Q9UIF8; AlphaScreen BAZ2B-H3K14Ac peptide displacement; Potency, µM (highest dose often 114 µM), for the others: top-dose activity change, negative = inhibition, most hits filed as inhibitors; 360,000 tested, 4.4% active; further: on the % scale 0 is the no-effect control and ±100 the full control effect; nearly all actives have a fitted effect of over 60% in size
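Complex of BAZ2B and biotin-H3K14Ac (50 nM apiece) forms over 30 min at RT, then faces library compounds up to 110 uM for another 30 min; AlphaScreen beads added, 20 min dark incubation, luminescence read.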
* marks the source's active call; other numbers are inactive results; u = inconclusive; x = not tested or not shown; [ ] = another dose, or the depositor's remark. The call rests on the fitted dose curve; in most records, active means well fitted curve in the direction sought with a large enough effect; inconclusive means small, poorly fitted or top-dose-only effect, or another doubt; inactive means no such curve, though single readings can be large; an effect the other way counts as inactive or inconclusive. Potency means the concentration at half of the fitted maximal effect.

SMILES | HP1b chromo inh | JMJD2A Tudor | GLS inh | G9a block | BAZ2B block
O=C(NC1CCCCC1)c1cc(-c2ccccn2)nc2ccccc12 | 15% | -17% | 1% | 50µM* | -14%
CCOC(=O)C1CCCN(C(=O)c2ccc([N+](=O)[O-])cc2)C1 (stereo not given) | 21% | -11% | -4% | 0%[59 µM] | -7%
COc1ccc(OC)c(NC(=O)Cc2c(C(=O)O)n(C)c3ccc(C)cc23)c1 | 17% | -25% | -1% | -15%[59 µM] | -26%
Cc1ccc(CNCc2ccccc2)s1 | 52% | -6% | 5% | -34%[59 µM] | -6%
O=C(O)c1cccc(N2C(=O)/C(=C/c3ccc(SCc4ccc(Cl)cc4)o3)SC2=S)c1 | -16% | 45µM* | u | 20µM* | 32µM*
CCOC(=O)c1cnc2c(-c3ccc(F)cc3)cnn2c1C(F)(F)F | 26% | 35µM* | -5% | 40%[12.7 µM] | -33%
CCCCNCCCOc1cc(Cl)ccc1Cl | 14% | -18% | 15% | -34%[59 µM] | -15%
Nc1cc(Cl)ccc1N1CCCC1 | -16% | u | 0% | 14µM* | u
COc1ccccc1C(=O)COC(=O)c1cc([N+](=O)[O-])ccc1N1CCOCC1 | -7% | -34% | 4% | u | -23%
COc1cc(C2C(C(=O)c3ccc(C)o3)=C(O)C(=O)N2c2cc(C)on2)ccc1O (stereo not given) | 5% | u | 6% | 45µM* | u
O=C(CSc1nnc(SCc2ccccc2Cl)s1)N/N=C/c1c[nH]c2ccccc12 | 28% | -32% | 0% | 15% | 13%
COc1cccc(NC(=O)/C=C/c2ccco2)c1 | -2% | -30% | -12% | 35µM* | -32%
COc1cccc(NS(=O)(=O)c2ccc3[nH]cc(C(=O)N(C)C4CCCCC4)c(=O)c3c2)c1 | -2% | -25% | 2% | u | -9%
CCOc1ccc(CN2CCNC(=O)C2CC(=O)NC2CCOCC2)cc1 (stereo not given) | 47% | -4% | -1% | 81% | 0%
COc1ccccc1CCNC(=O)c1nccnc1C(=O)O | 14% | -3% | -4% | 35µM* | -25%
COc1ccc(NC(=O)CN(C)C(=O)c2cc(-c3cccs3)nn2-c2ccccc2)cc1 | 5% | -21% | -3% | 50µM* | -5%
CC1Cc2cc(S(=O)(=O)NCc3ccc(N(C)C)cc3)ccc2N1C(=O)C1CCC1 (stereo not given) | -21% | 45µM* | -3% | 11µM* | 35µM*
COc1ccc(N(CC(=O)Nc2cccc(Cl)c2)S(=O)(=O)c2c(C)[nH]c(=O)[nH]c2=O)cc1 | 34% | -24% | 9% | u | -6%
CCOC(=O)COc1ccc([N+](=O)[O-])cc1-c1ccnc2cc(-c3ccc(C)cc3)nn12 | -9% | -9% | 8% | 1%[59 µM] | -18%
COc1ccccc1CNC(=O)C1CCN(S(=O)(=O)Cc2ccccc2)CC1 | 37% | 0% | -5% | u | 3%
CCOc1ccc(Nc2ccc(S(=O)(=O)N3CCN(C)CC3)cc2[N+](=O)[O-])cc1OCC | u | u | 12% | 14%[12.7 µM] | u
Cc1noc(C)c1C(=O)N1CCC2(CCN(Cc3nccs3)CC2)CC1 | x | x | x | 3%[12.7 µM] | x
CCOC(=O)c1ccc(S(=O)(=O)N2CCN(CC(O)COc3ccc(C#N)cc3)CC2)cc1 (stereo not given) | -30% | 20µM* | 8% | 35µM* | 56µM*
Cc1ccnc(NC(=O)c2cccc([N+](=O)[O-])c2C)c1 | 28% | -3% | 0% | 4% | -16%
COc1ccc(-c2nc(C)ncc2N=Nc2ccccc2)cc1 | -80% | 45µM* | 2% | u | 11µM*
COC(=O)c1ccc(OC)c(Cn2c(=O)n(-c3cccc(Cl)c3)c(=O)c3c2c2cc(C)ccc2n3C)c1 | 21% | -12% | 11% | -11%[59 µM] | 2%
COc1cccc(C2C(C(=O)c3ccc(C)o3)=C(O)C(=O)N2c2cc(C)on2)c1 (stereo not given) | 12% | -12% | 6% | 45µM* | u
